# Experimental data as given in PubChem BioAssay (Tox21).
# Inconclusive results are not listed. Active and inactive are the calls of the source. Calls follow the shape of the dose curve; as a rule, active = well fitted cell-killing curve with a large enough effect in the repeat runs (not every such curve was filed as active); inconclusive = weak or mixed curves, or effect the other way; inactive = no such curve, though single readings can be large or run the other way.
# Assay: qHTS assay to identify small molecule antagonists of the farnesoid-X-receptor (FXR) signaling pathway - cell viability counter screen (AID 743221); also: nearly all actives have a fitted effect of over 50% in size
# Conditions: FXR-bla HEK293T viability, CellTiter-Glo luminescence, 16 h; series mostly up to 62.6 µM; activity change, negative = cytotoxicity: at the top concentration
# Text: National Center for Advancing Translational Sciences [NCATS]
# NIH Chemical Genomics Center [NCGC]
# U.S. Environmental Protection Agency [EPA]
# National Institutes of Environmental Health Sciences [NIEHS]
# National Toxicology Program [NTP]
# U.S. Food and Drug Administration [FDA]
# The farnesoid-X-receptor (FXR), a nuclear hormone receptor, is highly expressed in liver, intestine, kidney and adrenal cortex. Natural ligands of FXR are the bile acids (Cholic acid, Chenodeoxy cholic acid etc). FXR is an important regulator of diverse metabolic pathways, including the bile acid homeostasis, lipid and glucose metabolisms. FXR regulates the expression of target genes by binding either as a monomer or as a heterodimer with the retinoid X receptor (RXR). Numerous studies have reported that FXR exerts protective function during cholestasis, diabetes, liver regeneration, and cancer. To identify compounds that inhibit FXR signaling, GeneBLAzer FXR-UAS-bla HEK 293T cell line (Invitrogen, Carlsbad, CA) containing a beta-lactamase reporter gene under the control of a UAS response element was used to screen the Tox21 10K compound library. The cytotoxicity of the Tox21 compound library against the FXR-bla cell line was tested in parallel by measuring the cell viability using CellTiter-Glo assay in the same wells.
# Tox21 Assay Protocol Summary:
# FXR-bla cells were dispensed at 5000 cells/5uL/well in 1536-well black wall/clear bottom plates using a Multidrop Combi (Thermo Fisher Scientific, Waltham, MA) dispenser. After the assay plates were incubated at 37 C and 5% CO2 for 5 h, 23 nL of compounds dissolved in DMSO, positive controls or DMSO only was transferred to the assay plate by a Pintool station (Kalypsys, San Diego, CA), followed by addition of 1 uL Chenodeoxycholic acid (50 uM, final concentration in the wells). The assay plates were incubated at 37C for 16 h. After 1 uL of LiveBLAzerTM B/G FRET substrate was added using a Bioraptr Flying Reagent Dispenser (FRD) workstation (Beckman Coulter, Indianapolis, IN), the plates were incubated at room temperature for 2 h, and fluorescence intensity was measured by an Envision plate reader (PerkinElmer, Shelton, CT). For cell viability readout that measures cytotoxicity, 4uL/well of CellTiter-Glo reagent was added into the assay plates using a Bioraptr FRD. After 30 min incubation at room temperature, the luminescence intensity in the plates was measured using a ViewLux plate reader (PerkinElmer).
# % is scaled to controls: 0 for no effect and ±100 for the full control effect; potency is read from the fitted curve at half-maximal effect.
SMILES,"activity change, negative = cytotoxicity",Potency
Cc1ccccc1C(=O)O,1.44% (inactive),
C=C(C)C(=O)NCCC[N+](C)(C)C,-10.6% (inactive),
OC/C=C/c1ccccc1,0.285% [at 81.1 µM] (inactive),
CCN1CCN(c2cc3c(cc2F)c(=O)c(C(=O)O)cn3C2CC2)CC1,21.8% (inactive),
COc1cc(O)cc(O)c1,2.63% (inactive),
CCN1CCCC(OC(=O)C(c2ccccc2)c2ccccc2)C1 (stereo not given),-4.59% (inactive),
CCCCCC[C@@H](CCC)C(=O)O,-11.6% (inactive),
CCCCCCCCCCC1CO1 (stereo not given),16% (inactive),
CC(C)(C)N(CCO)CCO,6.8% [at 81.1 µM] (inactive),
Cc1c(C)n(CCN(C)C)c2ccc(C(=O)OCCN(C)C)cc12,-5.04% (inactive),
CCO[Si](C)(OCC)OCC,-5.15% (inactive),
COC[C@H](c1ccc(C(F)(F)F)cc1)N1CCN(C2(C)CCN(C(=O)c3c(C)ncnc3C)CC2)C[C@H]1C,-16.5% (inactive),
C=CCn1c(=O)n([C@@H]2O[C@H](CO)[C@@H](O)[C@H]2O)c2nc(N)[nH]c(=O)c21,7.33% (inactive),
OC[C@H]1O[C@@H]2O[C@H]3[C@H](O)[C@@H](O)[C@@H](O[C@H]4[C@H](O)[C@@H](O)[C@@H](O[C@H]5[C@H](O)[C@@H](O)[C@@H](O[C@H]6[C@H](O)[C@@H](O)[C@@H](O[C@H]7[C@H](O)[C@@H](O)[C@@H](O[C@H]8[C@H](O)[C@@H](O)[C@@H](O[C@H]9[C@H](O)[C@@H](O)[C@@H](O[C@H]1[C@H](O)[C@H]2O)O[C@@H]9CO)O[C@@H]8CO)O[C@@H]7CO)O[C@@H]6CO)O[C@@H]5CO)O[C@@H]4CO)O[C@@H]3CO,-2.73% [at 29.1 µM] (inactive),
O=C(O)/C=C/c1ccc(Cn2ccnc2)cc1,2.84% (inactive),
CCCC(=O)O[C@]1(C(=O)CCl)[C@@H](C)C[C@H]2[C@@H]3CCC4=CC(=O)C=C[C@]4(C)[C@@]3(F)C(=O)C[C@@]21C,-12% (inactive),
OCC(CO)(CO)COCC(CO)(CO)CO,-6.56% (inactive),
CC(=O)c1ccc(C)cc1,13.4% (inactive),
Cc1c(F)cc2c(=O)c(C(=O)O)cn3c2c1CCC3C (stereo not given),15.2% (inactive),
O=C1OC(=O)c2cc([N+](=O)[O-])ccc21,-1.31% (inactive),

SMILES,"activity change, negative = cytotoxicity",Potency
Cc1ccccc1Br,-1.37% (inactive),
O=C(O)c1ccccc1S,-3.68% (inactive),
Nc1[nH]c(=O)ncc1F,12.4% (inactive),
CN(C)CCn1nnnc1SCC1=C(C(=O)O)N2C(=O)[C@@H](NC(=O)Cc3csc(N)n3)[C@H]2SC1,11.8% (inactive),
OC1OC[C@@H](O)[C@H](O)[C@H]1O (stereo not given in full),0.549% (inactive),
NC1CCN(c2cccc(Cl)n2)CC1,0.492% (inactive),
CN(C)C(=O)C(CCN1CCC(O)(c2ccc(Cl)cc2)CC1)(c1ccccc1)c1ccccc1,,29.8 µM (active)
CCCCCCC(CCCCCCCCCCC(=O)OCC(COC(C)=O)OC(C)=O)OC(C)=O (stereo not given),3.06% (inactive),
Nc1ncnc2c1ncn2Cc1c(F)cccc1Cl,-10.4% (inactive),
CCO[Si](CCCN=C=O)(OCC)OCC,3.78% (inactive),
CC(CCO)CCCC(C)(C)O (stereo not given),0.566% (inactive),
CNC(=O)c1c(I)c(NC(=O)CCCCC(=O)Nc2c(I)c(C(=O)O)c(I)c(C(=O)NC)c2I)c(I)c(C(=O)O)c1I,2.51% (inactive),
NS(=O)(=O)c1cc(C2(O)NC(=O)c3ccccc32)ccc1Cl (stereo not given),-1.93% (inactive),
CC(C=O)Cc1ccc(C(C)C)cc1 (stereo not given),18.5% (inactive),
COCCOC(=O)CC#N,5.53% (inactive),
COC(C(=O)O)c1ccccc1 (stereo not given),-0.197% (inactive),
Nc1nc2c(ncn2CCC(CO)CO)c(=O)[nH]1,4.43% (inactive),
CSc1nc(NC2CC2)nc(NC(C)(C)C)n1,1.96% (inactive),
CC1CCN(CCCC(=O)c2ccc(F)cc2)CC1,-3.2% (inactive),
CCC(C(=O)NC(N)=O)c1ccccc1 (stereo not given),-19.4% (inactive),
